The record followed here is the supplement of paper PMC13380429.

Experiment [1] concerns Vero E6 infected with SARS-CoV-2. Nature of the experiment: morphology score (similarity to uninfected cells); higher = more like uninfected cells. Conditions: 24 h.
Experiment [2] shares this test system. Briefly: SARS-CoV-2 infection rate relative to infected DMSO; higher = more infection, active = 60 or less. Conditions: 24 h.

The compound `CNc1cc2c(Nc3cccc(Br)c3)ncnc2cn1` (10 µM) returned a morphology score in experiment [1] of -0.276. The SARS-CoV-2 infection rate in experiment [2] was 112% (inactive).
For `C[C@@H]1Cc2c([nH]c3ccccc23)[C@@H](c2c(F)cc(/C=C/C(=O)O)cc2F)N1CC(C)(C)F` (10 µM), in that order: -0.0686 and 105% (inactive).
`O=C1c2ccccc2C(=O)C1c1ccc(Cl)cc1` [chlorindione] (10 µM): the morphology score in experiment [1] was 0.011. Further, the SARS-CoV-2 infection rate in experiment [2] was 102% (inactive).
For `CC(C)(C)NC[C@H](O)c1ccc(O)cc1Cl` [meluadrine] (10 µM), in that order: 0.0145 and 94% (inactive).
In experiment [1], `COCCCOc1ccnc(C[S+]([O-])c2nc3ccccc3[nH]2)c1C` (stereo not given) [rabeprazole] (10 µM) displayed a morphology score of 0.00912. Also, in experiment [2], the SARS-CoV-2 infection rate was 106% (inactive).
The corresponding values for `C[C@H](Oc1ccc(S(C)(=O)=O)cc1C(=O)N1CCN(c2ncc(C(F)(F)F)cc2F)CC1)C(F)(F)F` [bitopertin] (10 µM) are 0.119 and 108% (inactive).
In turn, `Cc1ncc([N+](=O)[O-])n1CC(C)O` (stereo not given) [secnidazole] (10 µM) showed a morphology score in experiment [1] of 0.17. Further, in experiment [2], the SARS-CoV-2 infection rate was 99% (inactive).
For `COc1cc(N2CCN(C(C)=O)CC2)ccc1Nc1ncc(Cl)c(Nc2ccc(N3CCN(C(C)=O)CC3)cc2OC)n1` (10 µM), in that order: 0.0828 and 114% (inactive).
The corresponding values for `CN1[C@@H]2C[C@@H](O)C[C@H]1[C@@H]1O[C@@H]12` [scopine] (10 µM) are 0.146 and 93.5% (inactive).
The compound `COc1ccc(-c2cc(=O)c3c(OC)c(OC)c(OC)c(OC)c3o2)cc1` [tangeritin] (10 µM) returned a morphology score in experiment [1] of 0.00246. Also, the SARS-CoV-2 infection rate in experiment [2] is 105% (inactive).
The corresponding values for `C=C[C@]1(C)CC[C@@H](C(=C)C)C[C@H]1C(=C)C` [beta-elemene] (10 µM) are -0.205 and 111% (inactive).
For `Cc1ccc(-c2c(-c3nn(C)c4ncnc(N5CC[C@H](N6CCCCC6)C5)c34)cnn2C)cc1` (10 µM), the morphology score in experiment [1] is 0.14. The SARS-CoV-2 infection rate in experiment [2] was 100% (inactive).
The corresponding values for `CC(=O)Nc1nnc(S(N)(=O)=O)s1` [acetazolamide] (10 µM) are 0.0392 and 85.5% (inactive).
For `O=C(O)CCc1cc(I)c(Oc2ccc(O)cc2)c(I)c1` [diiodothyropropionic-acid] (10 µM), in that order: 0.207 and 92% (inactive).
In turn, `O=C1NC(=O)c2c1c(-c1ccccc1)cc1[nH]c3ccc(O)cc3c21` (0.833333 µM) gave a morphology score in experiment [1] of 0.685. Also, the SARS-CoV-2 infection rate in experiment [2] is 93.5% (inactive).
The corresponding values for `CC(C)(C)NC(=O)[C@@H]1CN(Cc2cccnc2)CCN1C[C@@H](O)C[C@@H](Cc1ccccc1)C(=O)N[C@H]1c2ccccc2C[C@H]1O` [indinavir] (10 µM) are 0.0426 and 110% (inactive).
`O=C1N(c2ccccc2)c2ccccc2C1(Cc1ccncc1)Cc1ccncc1` [linopirdine] (10 µM): the morphology score in experiment [1] is 0.249. In addition, in experiment [2], the SARS-CoV-2 infection rate is 91% (inactive).
For `Nc1nc(NC[C@H]2CC[C@H](CNS(=O)(=O)c3cccc4ccccc34)CC2)nc2ccccc12` (0.833333 µM), in that order: -0.0427 and 93.5% (inactive).
Compound `Nc1ccc(-c2nc3ccc(-c4nc5ccc(N)cc5[nH]4)cc3[nH]2)cc1` (10 µM) gave a morphology score in experiment [1] of -0.218. Also, the SARS-CoV-2 infection rate in experiment [2] is 108% (inactive).
For `O=C1COc2c(CCNCCN(C(=O)CCNCCc3ccc(Cl)c(Cl)c3)C3CCCCC3)ccc(O)c2N1` (10 µM), in that order: -0.232 and 100% (inactive).
Turning to `CC(=O)Nc1nc2c(Oc3cc(-c4ccc(C(F)(F)F)cc4)ncn3)cccc2s1` (10 µM), the morphology score in experiment [1] was found to be 0.163. For the same compound, in experiment [2], the SARS-CoV-2 infection rate is 108% (inactive).
For `CS(=O)(=O)c1ccc([C@@H](CC2CCCC2)C(=O)Nc2nccs2)cc1` (10 µM), in that order: 0.0357 and 104% (inactive).
The corresponding values for `O=C(/C=C/N1C[C@H]2C[C@@H]1CN2c1ccccn1)c1ccccc1O` (10 µM) are -0.0425 and 116% (inactive).
The corresponding values for `OC[C@H]1O[C@@H](O[C@@H]2[C@H](O)[C@@H](O)[C@H](O[C@H]3[C@H](O)[C@@H](O)C(O)O[C@@H]3CO)O[C@@H]2CO)[C@H](O)[C@@H](O)[C@H]1O` (stereo not given in full) [4-galactosyllactose] (10 µM) are -0.0673 and 114% (inactive).
Consider `O=c1cc(-c2ccc(O)cc2)oc2cc(O)cc(O)c12` [apigenin] (10 µM), for which the morphology score in experiment [1] stood at 0.129. Moreover, the SARS-CoV-2 infection rate in experiment [2] is 104% (inactive).
For `COc1ccc(Cl)c(Nc2ncnc3cc(OCC4CCN(C)CC4)c(OC)cc23)c1` (10 µM), the morphology score in experiment [1] is -0.108. The SARS-CoV-2 infection rate in experiment [2] was 114% (inactive).
For `O=C(Nc1ccc(Cl)cc1)Nc1ccc(Cl)c(Cl)c1` [triclocarban] (10 µM), in that order: 0.0739 and 98.5% (inactive).
Consider `CC(=O)OCC(=O)[C@@]1(O)CC[C@H]2[C@@H]3CCC4=CC(=O)C=C[C@]4(C)[C@@]3(Cl)[C@@H](Cl)C[C@@]21C` [dichlorisone-acetate] (10 µM), for which, in experiment [1], the morphology score is -0.00102. Also, the SARS-CoV-2 infection rate in experiment [2] was 102% (inactive).
For `CCOC(=O)[C@H](CCc1ccccc1)N[C@@H](C)C(=O)N1[C@H](C(=O)O)C[C@@H]2CCC[C@@H]21` [ramipril] (10 µM), in that order: 0.0476 and 98.5% (inactive).
For `Cc1ccc(-c2csc3ncnc(SCCC(=O)O)c23)cc1` (10 µM), in that order: 0.15 and 103% (inactive).
In turn, `Oc1ccc2c3c1O[C@H]1[C@@H](O)CC[C@@]4(O)[C@@H](C2)N(CC2CCC2)CC[C@]314` [nalbuphine] (10 µM) had a morphology score in experiment [1] of -0.0532. For the same compound, the SARS-CoV-2 infection rate in experiment [2] is 114% (inactive).
The corresponding values for `OC[C@H]1O[C@@H](c2ccc(Cl)c(Cc3ccc(O[C@H]4CCOC4)cc3)c2)[C@H](O)[C@@H](O)[C@@H]1O` [empagliflozin] (10 µM) are -0.159 and 106% (inactive).
For `COc1cccc(-n2nc(C(=O)O)cc2-c2ccc(C3CCCCC3)c(Cl)c2)c1` (10 µM), in that order: 0.0895 and 102% (inactive).
The compound `CS(=O)(=O)Oc1ccc2c(NC(N)=O)c(C(=O)c3ccc(Cl)cc3Cl)oc2c1` [lirimilast] (10 µM) gave a morphology score in experiment [1] of 0.204. In experiment [2], the SARS-CoV-2 infection rate was 101% (inactive).
Turning to `N[C@@H](Cn1ccc(=O)n(Cc2ccccc2C(=O)O)c1=O)C(=O)O` (10 µM), the morphology score in experiment [1] was determined as 0.28. Besides, the SARS-CoV-2 infection rate in experiment [2] is 79% (inactive).
The corresponding values for `O=C(O)C(=O)O.[NH-][C@@H]1CCCC[C@H]1[NH-].[Pt+2]` [oxaliplatin] (10 µM) are -0.0885 and 112% (inactive).
In the case of `O=C(Nc1cccc2cccnc12)c1ccc(N2C(=O)[C@@H]3[C@H](C2=O)[C@H]2C=C[C@@H]3C2)cc1` (10 µM), the morphology score in experiment [1] was determined as 0.00174. Besides, the SARS-CoV-2 infection rate in experiment [2] is 102% (inactive).
The corresponding values for `CN1CC2c3ccccc3Oc3ccc(Cl)cc3C2C1` (stereo not given) [asenapine] (10 µM) are 0.67 and 41% (active).
On to `Cc1cc(CC(=O)O)n(C)c1C(=O)c1ccc(Cl)cc1` [zomepirac] (10 µM), for which the morphology score in experiment [1] worked out at 0.117. Besides, the SARS-CoV-2 infection rate in experiment [2] was 104% (inactive).
`CCOC(=O)[C@H](CCc1ccccc1)N[C@H]1CCc2ccccc2N(CC(=O)O)C1=O` [benazepril] (10 µM): the morphology score in experiment [1] is 0.413. Also, the SARS-CoV-2 infection rate in experiment [2] was 90.5% (inactive).
`O=C(Nc1ccccc1)Nc1ccc(-c2ccc(C(=O)[C@@H]3CCC[C@@H]3C(=O)O)cc2)cc1` (10 µM) gave a morphology score in experiment [1] of 0.202. Also, in experiment [2], the SARS-CoV-2 infection rate is 102% (inactive).
The corresponding values for `CC(C)N[C@H]1CCn2c(=O)[nH]c3cccc(c32)[C@@H]1O` [zilpaterol] (10 µM) are 0.19 and 106% (inactive).
Regarding `CC1(C)CCC2=C(O1)c1ccccc1C(=O)C2=O` [beta-lapachone] (10 µM), the morphology score in experiment [1] was 0.361. Also, in experiment [2], the SARS-CoV-2 infection rate was 78.5% (inactive).
Consider `COc1c(O)cc2c(c1O)[C@@H]1O[C@H](CO)[C@@H](O)[C@H](O)[C@H]1OC2=O` [bergenin] (10 µM), for which the morphology score in experiment [1] stood at 0.087. For the same compound, in experiment [2], the SARS-CoV-2 infection rate was 96% (inactive).
The corresponding values for `CC(CNC(=O)c1cccnc1)NC(=O)c1cccnc1` (stereo not given) [nicaraven] (10 µM) are -0.02 and 114% (inactive).
On to `COc1cc2nc(N3CCN(C(=O)COc4c(OC)cccc4C(C)C)CC3)nc(N)c2cc1OC` (10 µM), for which the morphology score in experiment [1] was -0.065. For the same compound, the SARS-CoV-2 infection rate in experiment [2] is 92.5% (inactive).
For `NCCCC[C@H](NC(=O)[C@@H]1CCCN1C(=O)[C@@H]1CSSC[C@H](NC(=O)CNC(=O)CNC(=O)CN)C(=O)N[C@@H](Cc2ccc(O)cc2)C(=O)N[C@@H](Cc2ccccc2)C(=O)N[C@@H](CCC(N)=O)C(=O)N[C@@H](CC(N)=O)C(=O)N1)C(=O)NCC(N)=O` [terlipressin] (10 µM), the morphology score in experiment [1] is 0.0361. The SARS-CoV-2 infection rate in experiment [2] was 112% (inactive).
In turn, `COc1ccc(-c2oc3cc(OC)ccc3c2C(=O)c2ccc(C#N)cc2)cc1` (10 µM) had a morphology score in experiment [1] of 0.111. In experiment [2], the SARS-CoV-2 infection rate is 97% (inactive).
For `O=c1nc2ccccc2c2n1CC(CN1CCN(c3ccccc3)CC1)N2` (stereo not given) (10 µM), in that order: 0.221 and 93% (inactive).
`Oc1ccc(Cl)cc1Cc1cc(Cl)ccc1O` [dichlorophen] (10 µM) had a morphology score in experiment [1] of 0.14. Besides, the SARS-CoV-2 infection rate in experiment [2] is 99.5% (inactive).
The corresponding values for `CC1(C)C(=O)N(c2ccc(C#N)c(C(F)(F)F)c2)C(=O)N1CCCCO` (10 µM) are -0.0623 and 100% (inactive).
For `Nc1n[n+]([O-])c2ccccc2[n+]1[O-]` [tirapazamine] (10 µM), in that order: 0.0691 and 99.5% (inactive).
For the compound `Nc1nc(N)c(N=O)c(OCC2CCCCC2)n1` (10 µM), in experiment [1], the morphology score came out at 0.621. Moreover, the SARS-CoV-2 infection rate in experiment [2] is 54.5% (active).
The corresponding values for `Nc1sc2c(c1C(=O)c1ccc(Cl)cc1)CCCC2` (10 µM) are 0.0676 and 96.5% (inactive).
The corresponding values for `CCC[C@H](NC(=O)/C(C#N)=C/c1cccc(Br)n1)c1ccccc1` (0.833333 µM) are 0.143 and 108% (inactive).
The compound `Cc1[nH]c(/C=C2\C(=O)Nc3ccccc32)c(C)c1CCC(=O)O` [orantinib] (10 µM) displayed a morphology score in experiment [1] of 0.123. In experiment [2], the SARS-CoV-2 infection rate was 92.5% (inactive).
The corresponding values for `CN1C(=O)COc2c(C(=O)NC3CN4CCC3CC4)cc(Cl)cc21` (stereo not given) [azasetron] (10 µM) are 0.143 and 98% (inactive).
Compound `CC(=O)NO` [acetohydroxamic-acid] (10 µM) showed a morphology score in experiment [1] of -0.0513. Moreover, in experiment [2], the SARS-CoV-2 infection rate was 106% (inactive).
For `Cc1nc(Nc2cnn(C3CCNCC3)c2)nc2c1N(C)C(=O)c1cc3ccccc3cc1N2C` (0.833333 µM), in that order: 0.143 and 104% (inactive).
The corresponding values for `OC(c1ccccc1)(c1ccccc1)C12CC[N+](CCOCc3ccccc3)(CC1)CC2` [umeclidinium] (10 µM) are 0.162 and 101% (inactive).
